In PubChem BioAssay AID463187 (University of Pittsburgh Molecular Library Screening Center, 2010):
Hit rate of the full screen: of about 220,000 compounds, about 1,500 (0.68%) were called active. Shown is part of a subset that was picked to be rich in actives. Values without a mark were called inactive.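 Rule for the calls: active = Hck-Nef kinase inhibition above about 50% (limit read from the data); inactive = inhibition below that limit.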

These compounds were tested against Tyrosine-protein kinase HCK (Homo sapiens) (UniProt P08631) (assay: Hck:Nef complex kinase activity blockers – biochemical, Z-Lyte FRET, 384-well, Hck-YEEI, primary screen (AID 463187;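 note: 0% = DMSO with Hck plus Nef and 100% = Hck alone without Nef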)). Conditions: Recombinant Hck-YEEI plus Nef, Z-Lyte FRET kinase assay; at 20 µM; active compounds read high.
Sequence of Tyrosine-protein kinase HCK (Homo sapiens) (P08631 whole entry, looked up): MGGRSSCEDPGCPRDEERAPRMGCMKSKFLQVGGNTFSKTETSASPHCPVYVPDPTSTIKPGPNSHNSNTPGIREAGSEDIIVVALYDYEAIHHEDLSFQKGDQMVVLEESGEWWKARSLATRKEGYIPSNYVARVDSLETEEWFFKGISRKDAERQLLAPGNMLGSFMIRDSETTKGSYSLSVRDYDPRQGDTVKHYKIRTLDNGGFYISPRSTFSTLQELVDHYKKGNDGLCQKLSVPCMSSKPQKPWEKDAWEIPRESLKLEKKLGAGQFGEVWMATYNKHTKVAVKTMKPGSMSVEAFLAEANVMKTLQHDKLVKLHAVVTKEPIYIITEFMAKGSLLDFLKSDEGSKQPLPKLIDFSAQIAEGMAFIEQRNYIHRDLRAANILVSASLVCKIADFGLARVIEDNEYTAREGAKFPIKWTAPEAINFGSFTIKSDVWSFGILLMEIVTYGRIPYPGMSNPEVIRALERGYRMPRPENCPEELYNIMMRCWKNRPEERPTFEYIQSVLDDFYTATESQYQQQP

In order of falling inhibition:
1. Cc1cc(/C=C2/C(=O)NC(=O)N(Cc3ccco3)C2=O)c(C)n1-c1ccc(C(=O)O)cc1  49.2%
2. O=C1NC(=O)N(Cc2ccco2)C(=O)/C1=C\c1cccn1CCOc1ccccc1  27.2%
3. CC1=C(C(=O)Nc2ccccc2)S(=O)(=O)CCO1  26.8%
4. O=C1NC(=O)N(c2ccccc2)C(=O)/C1=C/c1ccc([N+](=O)[O-])s1  20.3%
5. CNC(=O)O/N=C(\N)Cc1csc2ccccc12  13.9%
6. Cc1cccc(NC(=O)OC2CN3CCC2CC3)c1 (stereo not given)  13.5%
7. CCOC(=O)c1c(N)n(Cc2ccccc2)c2nc3ccccc3nc12  9.2%
8. Cc1cccc(N2C(=O)NC(=O)/C(=C\c3cnn(-c4ccccc4)c3)C2=O)c1  5.24%
9. CSc1nc2ccc(C)cc2c(=O)n1-c1cccnc1  4.59%
10. O=C(N/N=C/c1c(O)n(Cc2ccccc2)c(=O)[nH]c1=O)c1ccccc1  1.83%
11. CCOC(=O)c1c(N)n(CCN2CCOCC2)c2nc3ccccc3nc12  -2.81%
12. O=C(Cn1c(=O)n(CC2CS2)c2ccccc21)N1CCCCC1 (stereo not given)  -9.69%

With `COc1cccc(N2C(=O)NC(=O)/C(=C\c3ccc([N+](=O)[O-])s3)C2=O)c1` the inhibition was 92.8% (active).
With `O=C1NC(=O)N(Cc2ccco2)C(=O)/C1=C\c1ccc(-c2ccc(F)cc2)o1` the inhibition was 59.4% (active).
With `COc1cc(Cn2c(N)c(C(=O)NCc3ccco3)c3nc4ccccc4nc32)cc(OC)c1OC` the inhibition was 66.7% (active).
